# Test results from PubChem BioAssay (NCATS).
# Unmarked numbers belong to inactive results. Results filed as inconclusive are left out. A call without a number means that no potency is given here. Calls of active or inactive are those of the source. Unless noted, calls follow the shape of the dose curve; as a rule, active = well fitted curve in the direction sought with a large enough effect; inconclusive = small, poorly fitted or top-dose-only effect, or another doubt; inactive = no such curve, though single readings can be large; an effect the other way counts as inactive or inconclusive.
# Assays:
# [1] = qHTS for inhibitors of adenylyl cyclases using a fission yeast platform: a pilot screen against the NCATS LOPAC library (AID 1347410)
# Procedure, shortened: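 S. pombe CHP2027 (AC9-GNAS-PDE4D2) carrying PKA-repressed fbp1-GFP, incubated 18 h at 30C in EMM with LOPAC compounds at up to 57 uM. GFP gain-of-signal read by laser scanning cytometry; DMSO negative control.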
# [2] = target: Cytochrome P450 2D6 (Homo sapiens) (UniProt P10635); test: Cytochrome P450 family 2 subfamily D member 6 (CYP2D6) small molecule antagonists: luciferase biochemical (cell-free) qHTS assay (AID 1645840; active = well fitted curve in the direction sought with a large enough effect in the repeat runs; an effect the other way counts as inactive or inconclusive; also: series mostly up to about 57 µM; nearly all actives have a fitted effect of over 55% in size)
# Chain of Cytochrome P450 2D6 (Homo sapiens) (P10635 whole entry, looked up): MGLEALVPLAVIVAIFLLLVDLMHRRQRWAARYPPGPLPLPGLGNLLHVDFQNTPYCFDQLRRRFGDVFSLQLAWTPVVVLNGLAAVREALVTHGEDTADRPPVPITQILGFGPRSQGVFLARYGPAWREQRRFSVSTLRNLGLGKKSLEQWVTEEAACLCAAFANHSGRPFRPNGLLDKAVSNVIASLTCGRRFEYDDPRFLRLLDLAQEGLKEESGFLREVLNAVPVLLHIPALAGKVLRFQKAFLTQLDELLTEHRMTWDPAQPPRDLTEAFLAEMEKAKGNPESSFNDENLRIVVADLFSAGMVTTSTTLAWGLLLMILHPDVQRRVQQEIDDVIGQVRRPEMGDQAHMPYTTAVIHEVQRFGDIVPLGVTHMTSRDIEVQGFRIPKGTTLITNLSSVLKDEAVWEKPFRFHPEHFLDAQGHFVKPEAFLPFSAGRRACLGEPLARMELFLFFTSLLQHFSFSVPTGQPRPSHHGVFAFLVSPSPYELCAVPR
# Procedure, shortened: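 P450-Glo luminescent screen: recombinant CYP2D6 enzyme–proluciferin substrate mix preincubated with compound 10 min at room temperature, then NADPH regeneration added for 1 h at room temperature. Detection reagent added for 20 min; luciferin light read as relative luminescence units.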
# [3] = target: Cytochrome P450 2C9 (Homo sapiens) (UniProt P11712); test: Cytochrome P450 family 2 subfamily C member 9 (CYP2C9) small molecule antagonists: luciferase biochemical (cell-free) qHTS assay (AID 1645842; active = well fitted curve in the direction sought with a large enough effect in the repeat runs; an effect the other way counts as inactive or inconclusive; also: potency is read from the fitted curve at half-maximal effect; nearly all actives have a fitted effect of over 55% in size)
# Chain of Cytochrome P450 2C9 (Homo sapiens) (P11712 whole entry, looked up): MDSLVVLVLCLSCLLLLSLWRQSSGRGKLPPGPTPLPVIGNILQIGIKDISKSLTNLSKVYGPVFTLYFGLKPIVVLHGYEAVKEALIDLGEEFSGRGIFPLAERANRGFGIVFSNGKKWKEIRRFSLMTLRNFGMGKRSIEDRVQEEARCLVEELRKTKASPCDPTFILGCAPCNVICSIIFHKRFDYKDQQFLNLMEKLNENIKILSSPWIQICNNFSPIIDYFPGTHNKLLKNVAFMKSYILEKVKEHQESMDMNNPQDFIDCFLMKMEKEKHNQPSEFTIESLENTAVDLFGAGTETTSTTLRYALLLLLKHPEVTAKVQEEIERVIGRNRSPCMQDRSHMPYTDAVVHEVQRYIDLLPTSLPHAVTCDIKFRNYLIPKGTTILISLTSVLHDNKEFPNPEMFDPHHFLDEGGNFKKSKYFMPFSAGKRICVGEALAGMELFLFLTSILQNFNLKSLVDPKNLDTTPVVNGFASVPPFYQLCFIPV
# Procedure, shortened: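 Luminescence, after 20 min with luciferin detection reagent, reflected CYP2C9 turnover during a 1 h NADPH-driven reaction at 37C. Enzyme-substrate mix contained 0.4% bovine serum albumin and was preincubated with compound 10 min at room temperature.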
# [4] = target: Papain (Carica papaya) (UniProt P00784); test: Primary qHTS assay for inhibitors of the protease papain (AID 1645873);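 also: papain turnover of Z-FR-AMC read as the AMC fluorescence gain over 10 min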; also: potency is read from the fitted curve at half-maximal effect
# Chain of Papain (Carica papaya) (P00784 whole entry, looked up): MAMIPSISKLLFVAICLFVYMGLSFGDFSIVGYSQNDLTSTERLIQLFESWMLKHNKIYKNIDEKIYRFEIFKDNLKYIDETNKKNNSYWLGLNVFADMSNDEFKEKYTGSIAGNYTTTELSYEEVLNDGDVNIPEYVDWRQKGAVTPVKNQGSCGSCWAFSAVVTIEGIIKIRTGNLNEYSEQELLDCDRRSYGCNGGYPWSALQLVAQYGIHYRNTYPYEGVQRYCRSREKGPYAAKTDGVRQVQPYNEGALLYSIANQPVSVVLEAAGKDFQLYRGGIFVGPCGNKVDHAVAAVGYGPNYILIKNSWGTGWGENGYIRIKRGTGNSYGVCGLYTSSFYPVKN
# [5] = target: Calcium and integrin-binding protein 1 (Homo sapiens) (UniProt Q99828); test: Validation qHTS for Identification of Calcium Integrin Binding protein 1 (CIB1) Competitor (AID 1508618)
# Chain of Calcium and integrin-binding protein 1 (Homo sapiens) (Q99828 whole entry, looked up): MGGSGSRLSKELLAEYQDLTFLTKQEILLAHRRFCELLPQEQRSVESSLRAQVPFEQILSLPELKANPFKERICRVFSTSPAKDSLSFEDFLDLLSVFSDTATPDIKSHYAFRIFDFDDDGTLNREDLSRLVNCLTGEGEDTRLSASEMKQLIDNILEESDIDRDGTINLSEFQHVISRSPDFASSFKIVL
# Procedure, shortened: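 Fluorescence polarization with 1 uM CIB1-GST and 100 nM FITC-alphaIIb peptide in HEPES pH 7.4, NaCl, 5 mM CaCl2, Tween20. Compounds at up to 114 uM final, preincubated with protein 15 min; read after 15 min more at RT.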
# [6] = qHTS to identify inhibitors of the type 1 interferon - major histocompatibility complex class I in skeletal muscle: primary screen against the NCATS Mechanism Interrogation Plate v5.0 (MIPE) Libary (AID 1347411); also: nearly all actives have a fitted effect of over 65% in size
# Procedure, shortened: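 Immortalized human myoblasts (C25cl48) with HiBit knocked into endogenous HLA-B*08:01 were stimulated with 4 ng/ml IFN-beta and given compounds in 11-point 1:3 titration from 46 uM. After 24 h at 37 C, lytic HiBiT luminescence was read.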
# [7] = Primary qHTS for small molecule stabilizers of the endoplasmic reticulum resident proteome: Secreted ER Calcium Modulated Protein (SERCaMP) assay (AID 1508630)
# Procedure, shortened: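 GLuc-SERCaMP-expressing SH-SY5Y cells, pretreated 16 h with compound, are challenged with thapsigargin to empty ER calcium stores; after 4 h, coelenterazine is added directly to the medium and luminescence is imaged.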
compound,measurement,setting,value
CCCCN(CC)c1nc(C)nc2c1c(C)cn2-c1c(C)cc(C)cc1C,outcome,[1],inactive
same,Potency,[2],inactive
same,Potency,[3],12 µM (active)
same,Potency,[4],inactive
S=c1[nH]c(-c2ccccc2)cn1-c1ccccc1,outcome,[1],inactive
same,outcome,[5],inactive
same,Potency,[4],inactive
Nc1nc2c(ncn2[C@@H]2O[C@H](CO)[C@@H](O)[C@@H]2O)c(=O)[nH]1,outcome,[1],inactive
same,outcome,[5],inactive
same,Potency,[4],inactive
CCC(CO)Nc1nc(NCc2ccccc2)c2ncn(C(C)C)c2n1 (configuration not stated),outcome,[1],inactive
same,Potency,[4],inactive
O=C(Nc1ccc2[nH]ncc2c1)C1CCC1,outcome,[1],inactive
same,Potency,[4],inactive
COc1ccc(C(=O)/C(Cc2cc(OC)c(OC)c(OC)c2)=C(\C(=O)O)c2ccc3c(c2)OCO3)cc1,outcome,[1],inactive
same,outcome,[5],inactive
same,Potency,[4],inactive
Cn1c(=O)c(-c2c(Cl)cccc2Cl)cc2cnc(Nc3ccc(N4CCOCC4)cc3)nc21,outcome,[1],inactive
same,outcome,[5],inactive
same,Potency,[4],inactive
Brc1cc2c(cc1[C@H]1Nc3ccccc3[C@H]3C=CC[C@H]31)OCO2,outcome,[1],inactive
same,Potency,[4],inactive
COc1ccc(/C=C/c2nc(NCCCN(C)C)c3ccccc3n2)cc1,outcome,[1],inactive
same,outcome,[5],inactive
same,Potency,[4],28.2 µM (active)
CC[C@H]1OC(=O)[C@H](C)C(O[C@H]2C[C@@](C)(OC)[C@@H](O)[C@H](C)O2)[C@H](C)[C@@H](OC2O[C@H](C)C[C@H](N(C)C)[C@H]2O)[C@](C)(O)C[C@@H](C)CN(C)[C@H](C)[C@@H](O)[C@]1(C)O (some centres not stated),outcome,[1],inactive
same,Potency,[4],inactive
CC(C)c1cccc(C(C)C)c1N1C(=O)c2ccc(O)cc2C1=O,outcome,[1],inactive
same,outcome,[5],inactive
same,Potency,[4],inactive
COc1ccc(-c2cc(=O)c3c(O)c(OC)c(OC)cc3o2)cc1O,outcome,[1],inactive
same,Potency,[4],inactive
Nc1nc2ccc(Cl)cc2n2c(-c3ccccc3)nnc12,outcome,[1],inactive
same,outcome,[5],inactive
same,Potency,[4],inactive
COc1ccccc1CN[C@@H]1CCCN[C@@H]1c1ccccc1,outcome,[1],inactive
same,Potency,[4],inactive
CC[C@H]1OC(=O)[C@H](C)[C@@H](O[C@H]2C[C@@](C)(OC)[C@@H](O)[C@H](C)O2)[C@H](C)[C@@H](O[C@@H]2O[C@H](C)C[C@H](N(C)C)[C@H]2O)[C@](C)(O)C[C@@H](C)C(=O)[C@H](C)[C@@H](O)[C@]1(C)O,Potency,[6],inactive
Nc1nc(OCC2CCCCC2)c2[nH]cnc2n1,outcome,[1],inactive
same,Potency,[4],inactive
CC(C)(NS(=O)(=O)c1ccc(Oc2ccc(F)cc2)cc1)C(=O)NO,outcome,[1],inactive
same,outcome,[5],inactive
same,Potency,[4],inactive
COc1cc(OC)cc(-c2cc3cnc(N)nc3nc2NC(=O)NC(C)(C)C)c1,outcome,[1],inactive
same,Potency,[4],inactive
O=C1NC(=O)c2c1c(-c1ccccc1)cc1[nH]c3ccc(O)cc3c21,outcome,[1],inactive
same,Potency,[7],inactive
same,Potency,[4],inactive
COc1ccc(/C=C2\COc3ccc(C)cc3C2=O)cc1O,outcome,[1],inactive
same,outcome,[5],inactive
same,Potency,[4],inactive
CN[C@H](CC(C)C)C(=O)N[C@H]1C(=O)N[C@@H](CC(N)=O)C(=O)N[C@H]2C(=O)N[C@H]3C(=O)N[C@H](C(=O)N[C@H](C(=O)O)c4cc(O)cc(O)c4-c4cc3ccc4O)[C@H](O)c3ccc(c(Cl)c3)Oc3cc2cc(c3O[C@@H]2O[C@H](CO)[C@@H](O)[C@H](O)[C@H]2O[C@H]2C[C@](C)(N)[C@H](O)[C@H](C)O2)Oc2ccc(cc2Cl)[C@H]1O,outcome,[1],inactive
same,outcome,[5],inactive
same,Potency,[4],inactive
Nc1ccn([C@H]2O[C@H](CO)[C@@H](O)C2(F)F)c(=O)n1,outcome,[1],inactive
same,outcome,[5],inactive
same,Potency,[4],inactive
COc1ccc(Br)cc1S(=O)(=O)NC(=O)/C=C/c1ccccc1Cc1ccc2ccccc2c1,outcome,[1],inactive
same,Potency,[4],inactive
CCCC(CCC)C(=O)OC1CC2CCC(C1)[N+]2(C)C (configuration not stated),outcome,[1],inactive
same,outcome,[5],inactive
same,Potency,[4],inactive
O=c1cc(-c2ccccc2)oc2c(O)c(O)ccc12,outcome,[1],inactive
same,Potency,[4],inactive
O=C(CCSCc1ccco1)NNC(=O)N1Cc2ccccc2Oc2ccc(Cl)cc21,outcome,[1],inactive
same,outcome,[5],inactive
same,Potency,[4],inactive
